aSyn 5UTR act – Activators via SNCA 5'UTR binding, MLPCN; alpha-synuclein 5'UTR reporter, activators screen; activity score, % (tested at 7.5 µM), hits read low; 300,000 compounds, 7.1% hits; AID 1814; in the data active means activity score below about -60%
Hits are given with their value; 0 = inactive. These entries were drawn from the full list.

SMILES	aSyn 5UTR act
Cc1cc(C(=O)CS(=O)(=O)c2ccc(F)cc2)cc(C)c1OC(=O)N(C)C	-135
O=C(C1CCN(c2nc3ccc(Br)cc3s2)CC1)N1CCC2(CC1)OCCO2	-80
CCC(=O)c1ccc(OC(=O)N(C)c2ccccc2)cc1	-118
Cc1nc2ccccc2c(=O)n1-c1ccc(Cl)c(Cl)c1	-138
O=c1c2ccccc2nc(/C=C/c2ccc(O)cc2)n1-c1ccc(O)cc1	-80
O=C(/C=C/c1ccccc1)c1c(O)n(CCc2ccccc2)c(=O)[nH]c1=O	-83
Cc1ccc(-c2nc(N3CCOCC3)s[n+]2-c2ccccc2)cc1	-233
CN(C)C(=O)Oc1cccc(-c2cn3cc(Cl)ccc3n2)c1	-82
CCn1c(NN=O)nc2ccccc21	0
CN(C)C(Cc1ccc(Cl)cc1)C(=O)c1ccccc1 (configuration not stated)	-82
O=[N+]([O-])c1ccccc1-c1cc(-c2ccccc2)cc(-c2ccccc2)[n+]1Cc1ccccc1Cl	0
CCCCCCOC(=O)c1ccccc1N	-136
COc1ccc(-c2cc(C(=O)N3CCC4(CC3)OCCO4)c3ccccc3n2)cc1	-88
COc1ccc(-c2cc(=NCCC(=O)O)c3cc(C)ccc3o2)cc1	-121
CCC(CC)NCc1c[nH]c2ccccc12	-62
Cn1c(O)c(Cc2ccc(OCc3ccccc3)cc2)c(=O)n(C)c1=O	-140
Clc1ccc2sc(C3CCNCC3)nc2c1	-159
CN(C)c1ccc(/C=C/C=C/c2sc3ccccc3[n+]2C)cc1	0
CCC1(OC(=O)CN)C(=O)OCc2c1cc1n(c2=O)Cc2cc3ccccc3nc2-1 (configuration not stated)	0
C/C=C(\C)C(=O)N[C@@H](c1ccccc1)[C@@H](O)C(=O)O[C@H]1C[C@@]2(O)[C@@H](OC(=O)c3ccccc3)C3[C@](C)(C(=O)[C@H](OC(C)=O)C(=C1C)C2(C)C)[C@@H](O)C[C@H]1OC[C@@]31OC(C)=O (some centres not stated)	0
CC12CC[C@H]3[C@@H](CCC4(O)C[C@H](O)CCC34/C=N/NC(=O)c3ccccc3F)C1(O)CCC2C1=CC(=O)OC1 (some centres not stated)	0
COC(=O)c1nc(-c2ccc3c(n2)C(=O)C(N)=C(OC)C3=O)c(N)c(-c2ccc(OC)c(OC)c2O)c1C	0
Cc1ccc(-n2c(C)nc3cc(Cl)ccc3c2=O)nc1	-117
N#Cc1cc2c(nc1SCC(=O)Nc1ccc(Cl)cc1)C1CCN2CC1	-159
CN(C)C(=O)Oc1ccc(-c2cn3cc(C(F)(F)F)ccc3n2)cc1	-86
SMILES	aSyn 5UTR act
CC1CCN(CC(=O)c2ccc3c(c2)OCCO3)CC1	-77
CC(=O)Nc1ccc(OC(=O)N2CCCCC2)cc1	0
COc1ccc(-c2cc(=Nc3ccccc3)c3cc(C)ccc3o2)cc1	-100
Cc1ccc(-c2nc3ccc(Cl)cc3n2OC(=O)N(C)C)cc1	-129
Nc1ncnc2c1ccn2[C@@H]1O[C@H](CO)[C@@H](O)[C@H]1O	0
O=[N+]([O-])c1ccc(NC2CCCC2)c2ccncc12	0
CN1C(=O)N(C)C(=O)C2(Cc3cc([N+](=O)[O-])ccc3N(C)C2c2ccccc2)C1=O (configuration not stated)	-62
O=c1[nH]c(=S)[nH]c(O)c1N=Nc1ccc(SC(F)F)cc1	-72
COc1ccc(-[n+]2c(-c3ccccc3)cc(-c3ccccc3)cc2-c2ccccc2)cc1	0
COc1cc(/C=C/C(=O)c2c(O)n(CCc3ccccc3)c(=O)[nH]c2=O)ccc1O	-69
NC(=S)c1cn(C2OC(CO)C(O)C2O)c2ncnc(N)c12 (configuration not stated)	0
CC1CC(OP(O)(=S)c2ccc(N(C)C)cc2NC(=O)c2cccs2)CC(C)(C)C1 (configuration not stated)	-113
Cc1cccc(Cn2cc(C=O)c3ccccc32)c1	0
N#Cc1cc2c(nc1SCC(=O)Nc1cc(Cl)ccc1Cl)C1CCN2CC1	-140
O=C(c1cc2c(s1)-c1ccccc1OC2)N1CCC2(CC1)OCCO2	-129
O=Cc1cn(Cc2cccc([N+](=O)[O-])c2)c2ccccc12	0
CCOc1cccc(CNCCc2c(C)[nH]c3ccc(OC(F)(F)F)cc23)c1O	0
O=C(NC1CCCCC1)Oc1cc2oc(=O)sc2cc1Cl	-62
Cc1nc2ccccc2c(=O)n1-c1ccc([N+](=O)[O-])cc1	-121
CN(C(=O)Oc1ccc(C(C)(C)C)cc1)c1ccccc1	-106
CC1CCN(CC(=O)c2ccccc2Cl)CC1	-134
O=C(c1ccccc1)c1ccc(N=Nc2c(O)[nH]c(=O)[nH]c2=O)cc1	-74
CC[C@@]1(O)C(=O)OCc2c1cc1n(c2=O)Cc2cc3c(NC(=O)CN)cccc3nc2-1	0
Cc1ccc(CN2C3CCCC2CC(NC(=O)Nc2cccc(F)c2)C3)cc1 (configuration not stated)	-99
CCCCCCCSc1cc(OC)c(CCNC)cc1OC	0
SMILES	aSyn 5UTR act
CCN1/C(=C\C=C\C2=[N+](CC)c3ccccc3C2(C)C)C(C)(C)c2ccccc21	0
COC1CC(OC2CCC3(C)C(CCC4C3CCC3(C)C(C5=CC(=O)OC5)C(OC(C)=O)CC43O)C2)OC(C)C1OC1OC(COC2OC(CO)C(O)C(O)C2O)C(O)C(O)C1O (configuration not stated)	0
NC(Cc1nc2ccccc2[nH]1)c1ccc(Cl)cc1 (configuration not stated)	-167
O=c1nc(/C=C/c2ccc(Cl)cc2Cl)cc(C(F)(F)F)[nH]1	-64
CCc1ccc(N2C(=O)NC(=O)/C(=C/c3cccn3CCOc3ccc(C(C)CC)cc3)C2=O)cc1 (configuration not stated)	-82
CCCCCCC[n+]1ccc(-c2cc[n+](CCCCCCC)cc2)cc1	0
CCOc1ccc2nc(N3CCC(C(=O)N4CCC5(CC4)OCCO5)CC3)sc2c1	-82
COc1ccc(-c2nc3ccccc3c(=O)o2)cc1	-65
CC(=O)OC1CC[C@]2(C#N)[C@H]3CC[C@]4(C)[C@H](C5C=CC(=O)O5)CCC4(O)C3CCC2(O)C1 (some centres not stated)	0
CCN1CCN(c2nc3ccccc3s2)CC1	-131
Cc1ccc2nc(N3CCC(C(=O)N4CCC5(CC4)OCCO5)CC3)sc2c1	-78
CC(C)n1c(O)c(C2c3cc(Cl)ccc3Oc3[nH]c(=O)n(C(C)C)c(=O)c32)c(=O)[nH]c1=O (configuration not stated)	-88
COC(=O)c1ccc(CC(C(=O)c2ccccc2)N(C)C)cc1 (configuration not stated)	-154
CC(C)[C@H]1C(=O)O[C@H](C(C)C)C(=O)N(C)[C@@H](C(C)C)C(=O)O[C@H](C(C)C)C(=O)N(C)[C@@H](C(C)C)C(=O)O[C@H](C(C)C)C(=O)N1C	0
CN(C)c1ccc(C(=O)N/N=C/C23CC[C@@H](O)CC2(O)CC[C@@H]2[C@@H]3CCC3(C)C(C4=CC(=O)OC4)CCC23O)cc1 (some centres not stated)	0
C=C(C=O)CC1CC(O)[C@]2(C)OC3CC4OC5C[C@]6(C)O[C@]7(C)CCC8OC9C[C@]%10(C)OC%11C(C)=CC(=O)OC%11CC%10OC9C[C@@H](C)C8OC7CC6O[C@]5(C)CC5OC5C4OC3CC2O1 (some centres not stated)	0
CCCC(=O)Nc1cc(C(=O)N2CCC3(CC2)OCCO3)ccc1S(=O)(=O)c1ccc(C)cc1	0
CC[C@@]1(O)C(=O)OCc2c1cc1n(c2=O)Cc2cc3ccccc3nc2-1	0
Nc1cc2nc3ccccc3nc2cc1N	-64

Bioassay records as filed in PubChem BioAssay.
